“And” between values parts separate entries of the source, which are not always exact repeats. Equal entries are not always repeated. In all, about 5,500 compounds went through this assay and about 2,000 (36%) were called active. Inconclusive results (about 18%) are left out. Rule as the data show it: active = normalized growth mostly below about 0.91 (no sharp cut-off); inconclusive = no clear call, values can overlap the other calls; inactive = mostly above about 0.92. The list shows a part of the results.
Experiment: chemical genetic growth profiling, strain panel (AID 1159580);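 also: tested at 20 µM; growth read once vehicle control cultures reached saturation at 30 °C; 1 = growth at the plate median or of vehicle wells; lower values mean less growth of the strain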
Conditions: S. cerevisiae deletion strains, growth OD

Measured: normalized growth

O=c1cc(-c2ccccc2)oc2cc(O)c(O)c(O)c12
active: locus YAL013W, strain DEP1, stronger effect = lower value 0.367 | locus YAL021C, strain ccr4, stronger effect = lower value 0.0818 | locus YAL026C, strain drs2, stronger effect = lower value 0.198 | locus YAL030W, strain snc1, stronger effect = lower value 0.562 | locus YBL061C, strain skt5, stronger effect = lower value 0.449 | locus YBR009C, strain hhf1, stronger effect = lower value 0.535 | locus YBR023C, strain chs3, stronger effect = lower value 0.279 | locus YBR171W, strain sec66, stronger effect = lower value 0.386 | locus YBR229C, strain ROT2, stronger effect = lower value 0.458 | locus YBR231C, strain swc5, stronger effect = lower value 0.29 | locus YBR279W, strain paf1, stronger effect = lower value 0.574 | locus YCL011C, strain gbp2, stronger effect = lower value 0.565 | locus YCL016C, strain dcc1, stronger effect = lower value 0.683 | locus YCL029C, strain bik1, stronger effect = lower value 0.174 | locus YCL069W, strain vba3, stronger effect = lower value 0.608 | locus YCR088W, strain abp1, stronger effect = lower value 0.604 | locus YDL005C, strain med2, stronger effect = lower value 0.636 | locus YDL035C, strain GPR1, stronger effect = lower value 0.402 | locus YDL040C, strain nat1, stronger effect = lower value 0.612 | locus YDL074C, strain BRE1, stronger effect = lower value 0.219 | locus YDL101C, strain DUN1, stronger effect = lower value 0.115 | locus YDL134C, strain PPH21, stronger effect = lower value 0.586 | locus YDL185W, strain tfp1, stronger effect = lower value 0.549 | locus YDL192W, strain arf1, stronger effect = lower value 0.512 | locus YDR001C, strain nth1, stronger effect = lower value 0.721 | locus YDR069C, strain doa4, stronger effect = lower value 0.127 | locus YDR101C, strain arx1, stronger effect = lower value 0.176 | locus YDR137W, strain rgp1, stronger effect = lower value 0.161 | locus YDR150W, strain NUM1, stronger effect = lower value 0.591 | locus YDR159W, strain sac3, stronger effect = lower value 0.148 | locus YDR162C, strain NBP2, stronger effect = lower value 0.224 | locus YDR195W, strain ref2 0.327 | locus YDR297W, strain sur2, stronger effect = lower value 0.445 | locus YDR318W, strain mcm21, stronger effect = lower value 0.589 | locus YDR334W, strain swr1, stronger effect = lower value 0.351 | locus YDR335W, strain msn5, stronger effect = lower value 0.138 | locus YDR388W, stronger effect = lower value 0.555 | locus YDR392W, strain spt3, stronger effect = lower value 0.562 | locus YDR502C, strain sam2, stronger effect = lower value 0.214 | locus YEL003W, strain gim4, stronger effect = lower value 0.291 | locus YEL037C, strain rad23, stronger effect = lower value 0.407 | locus YEL061C, strain CIN8 (second series), stronger effect = lower value 0.695 | locus YEL061C, strain CIN8, stronger effect = lower value 0.496 | locus YER015W, strain faa2, stronger effect = lower value 0.287 | locus YER016W, strain bim1, stronger effect = lower value 0.736 | locus YER110C, stronger effect = lower value 0.851 | locus YER111C, strain swi4, stronger effect = lower value 0.113 | locus YER155C, strain BEM2 (second series), stronger effect = lower value 0.338 | locus YER155C, strain BEM2, stronger effect = lower value 0.449 | locus YER167W, strain BCK2, stronger effect = lower value 0.573 | locus YFR010W, strain ubp6, stronger effect = lower value 0.218 | locus YGL078C, strain dbp3, stronger effect = lower value 0.84 | locus YGL086W, strain mad1, stronger effect = lower value 0.636 | locus YGL167C, strain pmr1, stronger effect = lower value 0.396 | locus YGL173C, strain kem1, stronger effect = lower value 0.23 | locus YGL227W, strain vid30, stronger effect = lower value 0.677 | locus YGL240W, strain doc1, stronger effect = lower value 0.657 | locus YGL248W, strain PDE1, stronger effect = lower value 0.561 | locus YGL253W, strain hxk2, stronger effect = lower value 0.485 | locus YGR078C, strain PAC10, stronger effect = lower value 0.536 | locus YGR135W, strain pre9, stronger effect = lower value 0.443 | locus YGR229C, strain SMI1, stronger effect = lower value 0.107 | locus YGR252W, strain gcn5, stronger effect = lower value 0.576 | locus YHR013C, strain ard1, stronger effect = lower value 0.504 | locus YHR027C, strain rpn1, stronger effect = lower value 0.295 | locus YHR030C, strain SLT2, stronger effect = lower value 0.304 and 0.677 | locus YHR079C, strain IRE1 (second series), stronger effect = lower value 0.139 | locus YHR079C, strain IRE1, stronger effect = lower value 0.612 | locus YHR094C, strain hxt1, stronger effect = lower value 0.699 | locus YHR129C, strain ARP1, stronger effect = lower value 0.531 | locus YHR142W, strain chs7, stronger effect = lower value 0.285 | locus YHR200W, strain rpn10, stronger effect = lower value 0.604 | locus YIL066C, strain RNR3, stronger effect = lower value 0.425 | locus YIL073C, strain SPO22, stronger effect = lower value 0.381 | locus YIL125W, strain kgd1, stronger effect = lower value 0.808 | locus YIR030C, strain dcg1, stronger effect = lower value 0.359 | locus YJL092W, strain hpr5, stronger effect = lower value 0.531 | locus YJL095W, strain BCK1 (second series), stronger effect = lower value 0.218 | locus YJL095W, strain BCK1, stronger effect = lower value 0.0738 and 0.684 | locus YJL115W, strain asf1, stronger effect = lower value 0.648 | locus YJL129C, strain trk1, stronger effect = lower value 0.312 | locus YJL134W, strain LCB3, stronger effect = lower value 0.588 | locus YJL154C, strain vps35, stronger effect = lower value 0.68 | locus YJL164C, strain tpk1, stronger effect = lower value 0.347 | locus YJL166W, strain qcr8, stronger effect = lower value 0.437 | locus YJL168C, strain set2, stronger effect = lower value 0.808 | locus YJL187C, strain SWE1 (second series), stronger effect = lower value 0.106 | locus YJR043C, strain POL32, stronger effect = lower value 0.288 | locus YJR066W, strain TOR1, stronger effect = lower value 0.68 | locus YJR075W, strain HOC1, stronger effect = lower value 0.558
inactive: locus YBR021W, strain FUR4, stronger effect = lower value 0.885

— PubChem BioAssay AID1159580 (chemical genetic matrix, 2015)
